The supplement of paper PMC10849652
About 8,800 targets were measured; listed, in parts, are those with a hit and a random draw of the rest. About 0.5% of all pairs of compound and target were hits. Values without a mark were called inactive.

Tests used:
Test in all cases: log2 fold change, soluble protein after heating vs DMSO (PISA); higher = thermal stabilisation; K562 lysate, 10 uM; active = over 0.2 and 3.5 SD of the protein, either way, in both replicates (recomputed)
[1] = compound: Cc1cn(-c2cc(NC(=O)c3ccc(C)c(Nc4nccc(-c5cccnc5)n4)c3)cc(C(F)(F)F)c2)cn1 [nilotinib]
Method in brief: (§1)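 Quantification was by TMTpro 16plex LC-MS/MS with equalised channel sums, applied to the supernatant after 21,000xg for 90 min. Samples were crude K562 extract at 1 mg/mL protein in PBS pH 7.4 with 1 mM MgCl2, treated with 10 μM compound for 30 min, heated for 3 min across 48°C-58°C, pooled and brought to 0.5% NP-40 at 4°C. Values are log-two fold changes in thermal stability relative to solvent controls, from duplicates.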

[2] = compound: Cc1nc(Nc2n[nH]c3c2CN(C(=O)N[C@H](CN(C)C)c2ccccc2)C3(C)C)c2sccc2n1
Method in brief: as §1

[3] = compound: Cc1nc(Nc2ncc(C(=O)Nc3c(C)cccc3Cl)s2)cc(N2CCN(CCO)CC2)n1 [dasatinib]
Method in brief: as §1

[4] = compound: Cc1ncc(-c2ccnc(Nc3ccc(S(C)(=O)=O)cc3)n2)n1C(C)C
Method in brief: as §1

[5] = compound: Cn1cc(-c2ccc3c(c2)CCN3C(=O)Cc2cccc(C(F)(F)F)c2)c2c(N)ncnc21
Method in brief: as §1

[6] = compound: Cn1cc(CNCC2CCN(c3ncc(C(=O)NO)cn3)CC2)c2ccccc21 [quisinostat]
Method in brief: as §1

[7] = compound: Cn1cncc1[C@@](N)(c1ccc(Cl)cc1)c1ccc2c(c1)c(-c1cccc(Cl)c1)cc(=O)n2C [tipifarnib]
Method in brief: as §1

[8] = compound: NC(=O)Nc1cc(-c2cccc(F)c2)sc1C(=O)N[C@H]1CCCNC1
Method in brief: as §1

[9] = compound: NC(=O)c1cnc(N[C@@H]2CCCC[C@@H]2N)nc1Nc1cccc(-n2nccn2)c1
Method in brief: as §1

[10] = compound: NC1(c2ccc(-c3nc4ccn5c(=O)[nH]nc5c4cc3-c3ccccc3)cc2)CCC1
Method in brief: as §1

Sequence of UniProt P22059 (P22059 whole entry, looked up): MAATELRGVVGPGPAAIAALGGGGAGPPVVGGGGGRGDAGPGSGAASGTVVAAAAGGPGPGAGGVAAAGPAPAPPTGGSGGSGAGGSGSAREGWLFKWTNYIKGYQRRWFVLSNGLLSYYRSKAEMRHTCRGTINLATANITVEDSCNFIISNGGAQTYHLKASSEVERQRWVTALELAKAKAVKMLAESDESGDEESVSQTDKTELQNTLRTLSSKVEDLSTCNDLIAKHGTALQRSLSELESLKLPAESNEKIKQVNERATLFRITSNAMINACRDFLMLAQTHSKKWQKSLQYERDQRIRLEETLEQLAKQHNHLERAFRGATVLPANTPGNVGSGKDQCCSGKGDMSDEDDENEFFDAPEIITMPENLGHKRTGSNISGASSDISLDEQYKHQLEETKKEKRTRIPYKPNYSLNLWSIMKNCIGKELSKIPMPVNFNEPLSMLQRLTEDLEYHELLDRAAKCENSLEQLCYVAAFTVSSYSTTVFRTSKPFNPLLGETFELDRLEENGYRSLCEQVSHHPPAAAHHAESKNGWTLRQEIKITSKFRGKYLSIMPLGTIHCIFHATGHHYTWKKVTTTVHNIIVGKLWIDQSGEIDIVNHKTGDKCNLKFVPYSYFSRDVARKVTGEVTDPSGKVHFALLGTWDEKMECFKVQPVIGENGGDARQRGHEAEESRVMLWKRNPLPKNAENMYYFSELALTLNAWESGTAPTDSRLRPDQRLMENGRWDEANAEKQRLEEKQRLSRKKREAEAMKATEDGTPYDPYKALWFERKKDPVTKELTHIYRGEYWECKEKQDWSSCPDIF
Sequence of UniProt Q5JRK9 (Q5JRK9 whole entry, looked up): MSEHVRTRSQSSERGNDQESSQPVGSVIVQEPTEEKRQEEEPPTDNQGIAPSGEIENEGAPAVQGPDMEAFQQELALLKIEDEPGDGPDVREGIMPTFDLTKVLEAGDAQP
Sequence of UniProt Q13330 (Q13330 whole entry, looked up): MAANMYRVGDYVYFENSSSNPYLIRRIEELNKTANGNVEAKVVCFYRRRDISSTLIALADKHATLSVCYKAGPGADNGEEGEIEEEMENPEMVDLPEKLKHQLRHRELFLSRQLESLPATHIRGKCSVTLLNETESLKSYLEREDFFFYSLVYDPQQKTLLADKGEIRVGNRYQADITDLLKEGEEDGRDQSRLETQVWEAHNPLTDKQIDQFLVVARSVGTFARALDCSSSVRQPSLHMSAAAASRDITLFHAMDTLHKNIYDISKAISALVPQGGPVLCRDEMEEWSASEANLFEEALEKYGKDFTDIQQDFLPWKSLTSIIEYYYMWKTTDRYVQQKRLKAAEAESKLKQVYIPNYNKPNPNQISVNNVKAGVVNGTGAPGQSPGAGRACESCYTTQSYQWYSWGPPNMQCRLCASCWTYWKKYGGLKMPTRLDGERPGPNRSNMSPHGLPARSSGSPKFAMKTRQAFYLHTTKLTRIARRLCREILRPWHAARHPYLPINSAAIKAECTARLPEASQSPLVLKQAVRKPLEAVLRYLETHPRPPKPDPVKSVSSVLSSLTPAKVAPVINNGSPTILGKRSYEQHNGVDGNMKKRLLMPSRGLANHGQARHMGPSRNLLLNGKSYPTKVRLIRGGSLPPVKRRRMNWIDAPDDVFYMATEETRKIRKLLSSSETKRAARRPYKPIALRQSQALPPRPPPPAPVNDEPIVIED
Sequence of UniProt Q969R2 (Q969R2 whole entry, looked up): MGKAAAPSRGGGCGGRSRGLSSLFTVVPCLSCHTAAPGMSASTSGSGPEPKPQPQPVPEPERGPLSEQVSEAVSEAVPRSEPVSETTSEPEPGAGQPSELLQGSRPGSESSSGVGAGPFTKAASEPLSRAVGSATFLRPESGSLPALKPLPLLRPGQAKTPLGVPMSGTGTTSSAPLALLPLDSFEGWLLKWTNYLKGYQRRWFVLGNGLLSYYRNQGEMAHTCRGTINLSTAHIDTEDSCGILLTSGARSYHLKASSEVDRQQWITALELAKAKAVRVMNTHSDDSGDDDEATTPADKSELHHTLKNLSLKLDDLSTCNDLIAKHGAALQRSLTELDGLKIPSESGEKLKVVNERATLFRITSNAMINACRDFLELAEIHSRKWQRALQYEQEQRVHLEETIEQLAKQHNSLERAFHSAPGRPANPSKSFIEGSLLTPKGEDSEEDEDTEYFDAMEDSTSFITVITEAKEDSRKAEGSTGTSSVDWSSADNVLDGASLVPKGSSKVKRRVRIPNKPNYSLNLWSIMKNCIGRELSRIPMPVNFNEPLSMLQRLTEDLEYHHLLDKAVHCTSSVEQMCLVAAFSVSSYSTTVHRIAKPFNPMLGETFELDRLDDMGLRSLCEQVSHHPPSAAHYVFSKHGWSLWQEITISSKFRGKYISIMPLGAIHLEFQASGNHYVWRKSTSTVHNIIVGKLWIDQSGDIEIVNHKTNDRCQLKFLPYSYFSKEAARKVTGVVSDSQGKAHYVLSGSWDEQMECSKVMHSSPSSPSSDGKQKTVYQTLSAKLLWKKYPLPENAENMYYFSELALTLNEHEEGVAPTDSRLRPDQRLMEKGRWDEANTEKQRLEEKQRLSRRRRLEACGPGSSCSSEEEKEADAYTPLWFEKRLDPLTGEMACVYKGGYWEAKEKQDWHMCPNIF
Sequence of UniProt Q8TDX7 (Q8TDX7 whole entry, looked up): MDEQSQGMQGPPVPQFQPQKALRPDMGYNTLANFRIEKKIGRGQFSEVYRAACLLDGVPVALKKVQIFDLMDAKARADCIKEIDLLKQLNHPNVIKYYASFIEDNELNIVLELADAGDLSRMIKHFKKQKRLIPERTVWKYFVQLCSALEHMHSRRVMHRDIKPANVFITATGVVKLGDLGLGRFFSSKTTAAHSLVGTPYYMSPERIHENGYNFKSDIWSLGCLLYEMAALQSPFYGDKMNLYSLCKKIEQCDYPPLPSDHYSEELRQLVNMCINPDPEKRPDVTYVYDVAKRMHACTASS
Sequence of UniProt Q8TEW0 (Q8TEW0 whole entry, looked up): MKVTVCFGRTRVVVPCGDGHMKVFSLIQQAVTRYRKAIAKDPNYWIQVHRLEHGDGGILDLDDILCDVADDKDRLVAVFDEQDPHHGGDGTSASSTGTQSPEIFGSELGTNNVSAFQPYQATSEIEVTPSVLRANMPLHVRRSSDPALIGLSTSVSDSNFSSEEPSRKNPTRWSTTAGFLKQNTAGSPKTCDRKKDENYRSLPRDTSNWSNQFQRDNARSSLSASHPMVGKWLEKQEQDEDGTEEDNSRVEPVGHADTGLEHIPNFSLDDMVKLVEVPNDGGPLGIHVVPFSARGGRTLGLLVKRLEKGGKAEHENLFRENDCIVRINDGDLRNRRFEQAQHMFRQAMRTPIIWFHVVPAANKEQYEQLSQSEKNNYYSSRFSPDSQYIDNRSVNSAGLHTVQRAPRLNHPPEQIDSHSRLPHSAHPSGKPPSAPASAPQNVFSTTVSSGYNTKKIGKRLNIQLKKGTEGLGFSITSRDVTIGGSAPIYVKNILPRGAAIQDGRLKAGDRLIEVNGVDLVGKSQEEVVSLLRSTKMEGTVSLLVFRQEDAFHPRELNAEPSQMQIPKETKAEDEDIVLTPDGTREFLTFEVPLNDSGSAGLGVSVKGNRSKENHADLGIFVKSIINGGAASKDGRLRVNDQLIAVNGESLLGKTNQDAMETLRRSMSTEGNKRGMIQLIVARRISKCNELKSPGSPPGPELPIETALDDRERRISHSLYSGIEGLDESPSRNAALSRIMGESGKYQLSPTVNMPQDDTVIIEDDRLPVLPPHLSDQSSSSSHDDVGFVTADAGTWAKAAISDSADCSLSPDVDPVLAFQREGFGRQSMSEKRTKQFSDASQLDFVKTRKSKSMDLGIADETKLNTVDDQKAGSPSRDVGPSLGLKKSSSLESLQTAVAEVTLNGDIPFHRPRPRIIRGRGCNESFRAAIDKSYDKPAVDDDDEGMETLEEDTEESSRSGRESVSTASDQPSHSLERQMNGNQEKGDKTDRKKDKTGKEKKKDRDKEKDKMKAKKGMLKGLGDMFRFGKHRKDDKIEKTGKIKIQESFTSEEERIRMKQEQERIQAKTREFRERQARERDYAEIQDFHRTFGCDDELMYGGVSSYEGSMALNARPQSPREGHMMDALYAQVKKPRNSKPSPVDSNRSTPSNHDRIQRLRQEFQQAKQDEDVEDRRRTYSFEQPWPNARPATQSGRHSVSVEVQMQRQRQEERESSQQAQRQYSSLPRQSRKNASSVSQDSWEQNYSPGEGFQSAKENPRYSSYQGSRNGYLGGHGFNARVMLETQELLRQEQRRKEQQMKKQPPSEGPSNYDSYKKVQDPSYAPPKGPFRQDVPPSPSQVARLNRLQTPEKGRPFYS
Sequence of UniProt Q9Y5N5 (Q9Y5N5 whole entry, looked up, one chain of several): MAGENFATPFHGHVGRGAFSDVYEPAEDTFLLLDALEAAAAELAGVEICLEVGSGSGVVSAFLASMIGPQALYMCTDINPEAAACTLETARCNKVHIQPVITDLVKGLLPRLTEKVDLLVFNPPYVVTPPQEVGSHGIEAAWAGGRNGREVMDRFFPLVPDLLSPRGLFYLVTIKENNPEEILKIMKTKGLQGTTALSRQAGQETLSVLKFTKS
Sequence of UniProt Q8TAT6 (Q8TAT6 whole entry, looked up): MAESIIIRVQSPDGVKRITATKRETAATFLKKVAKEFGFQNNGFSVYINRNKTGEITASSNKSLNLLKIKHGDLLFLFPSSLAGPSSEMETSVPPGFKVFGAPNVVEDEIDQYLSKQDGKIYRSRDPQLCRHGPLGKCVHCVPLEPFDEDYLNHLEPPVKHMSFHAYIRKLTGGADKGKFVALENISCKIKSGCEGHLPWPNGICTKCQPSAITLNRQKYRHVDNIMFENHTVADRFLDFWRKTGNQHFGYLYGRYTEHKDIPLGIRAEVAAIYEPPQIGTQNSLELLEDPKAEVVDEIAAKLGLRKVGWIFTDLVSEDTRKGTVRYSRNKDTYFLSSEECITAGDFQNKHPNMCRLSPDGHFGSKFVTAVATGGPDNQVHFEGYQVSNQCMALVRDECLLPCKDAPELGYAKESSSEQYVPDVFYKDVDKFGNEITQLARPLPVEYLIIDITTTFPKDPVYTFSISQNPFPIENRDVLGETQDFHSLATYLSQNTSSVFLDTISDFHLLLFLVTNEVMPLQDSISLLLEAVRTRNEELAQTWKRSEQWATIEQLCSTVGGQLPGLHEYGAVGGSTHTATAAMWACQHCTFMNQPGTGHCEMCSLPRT

Target	log2 fold change [1]	log2 fold change [2]	log2 fold change [3]	log2 fold change [4]	log2 fold change [5]	log2 fold change [6]	log2 fold change [7]	log2 fold change [8]	log2 fold change [9]	log2 fold change [10]
PARD3 (UniProt Q8TEW0)	-0.114	-0.109	0.021	-0.031	0.024	-0.002	0.121	0.029	0.199	0.105
NEK7 (UniProt Q8TDX7)	0.003	0.016	-0.03	0.045	0.168	-0.018	-0.006	0.033	0.018	0.01
MSI2 (UniProt Q96DH6)	-0.089	0.011	0.01	0.009	0.049	0.023	-0.057	0.029	0.028	-0.016
OPA1 isoform 2 (UniProt O60313)	0.026	-0.008	-0.07	0.007	0.018	0.055	-0.035	0.025	0.016	-0.012
OSBP2 (UniProt Q969R2)	-0.053	-0.038	-0.089	-0.025	-0.002	-0.184	-0.053	0.052	0.075	0.026
NDUFA4 (UniProt O00483)	0.062	0.058	0.043	0.16	-0.007	0.104	0.031	-0.065	0.08	0.019
NCAPG (UniProt Q9BPX3)	0.01	0.002	-0.062	0	0.007	-0.08	0	0.012	-0.004	-0.019
PAGE2B (UniProt Q5JRK9)	0.036	-0.007	0.032	0.062	-0.016	0.001	0.026	0.041	-0.018	0.164
NADK2 (UniProt Q4G0N4)	0.022	0.002	-0.016	-0.008	-0.022	0.017	0.008	-0.032	0.029	0.03
OSBP (UniProt P22059)	-0.073	0.005	-0.221 (active)	-0.015	-0.011	0	0.042	0.012	0.031	0.04
NAA30 (UniProt Q147X3)	-0.036	0.019	-0.042	0.059	-0.005	0.032	-0.097	0.001	-0.018	0.041
NCAPG2 (UniProt Q86XI2)	-0.002	-0.035	-0.078	-0.024	-0.015	-0.092	0.003	0.061	0.045	-0.031
PARG (UniProt Q86W56)	0.006	0.017	-0.033	0.007	-0.004	-0.081	-0.007	0.097	0.006	0.006
NOCT (UniProt Q9UK39)	-0.045	0.011	0.013	-0.084	0.017	0	0.061	0.043	0.004	-0.014
NUP98 (UniProt P52948)	-0.041	-0.017	-0.053	-0.008	0.031	-0.049	-0.12	0.055	-0.002	0.003
MTA1 (UniProt Q13330)	0.042	0.01	-0.023	0.033	0.005	-0.089	-0.03	0.052	-0.033	-0.004
PAXBP1 (UniProt Q9Y5B6)	-0.014	0.012	-0.046	0.011	0.024	-0.041	-0.008	0.031	0.023	-0.006
NRIP1 (UniProt P48552)	0.035	-0.127	0.135	0.035	0	-0.437	-0.03	0.083	0.022	-0.048
N6AMT1 (UniProt Q9Y5N5)	-0.009	0.1	0.002	0.018	0.013	0	0.06	-0.013	-0.027	0.037
NFATC2IP (UniProt Q8NCF5)	0.027	-0.015	0.071	-0.055	0.005	0.019	0.061	0	-0.015	0.03
NIFK (UniProt Q9BYG3)	0.033	-0.003	-0.012	0.035	-0.01	-0.042	0.002	0.037	-0.016	-0.038
NIT2 (UniProt Q9NQR4)	-0.011	0.001	-0.03	-0.021	-0.027	0.004	0.019	0.021	-0.016	-0.023
PAK4 (UniProt O96013)	-0.015	0.71 (active)	0.141	0.264	-0.081	-0.269	-0.016	0.9 (active)	0.473	0.257
NPLOC4 isoform 2 (UniProt Q8TAT6)	-0.005	0.007	0.019	0.007	0.004	-0.037	0	-0.006	0.018	-0.023
OGT (UniProt O15294)	0.018	0.01	-0.027	-0.002	0.041	-0.067	-0.012	0.026	0.009	-0.023
NBEAL2 (UniProt Q6ZNJ1)	0.031	-0.008	-0.069	0.036	0.029	-0.077	-0.017	0.033	0.014	0.06
NAP1L5 (UniProt Q96NT1)	-0.008	-0.053	0.024	0.045	0.01	0.068	0.054	-0.05	-0.049	0.005
MTHFD1, A0A384N5Y3	0.005	-0.018	-0.081	-0.008	0.032	-0.044	-0.02	0.039	0.008	-0.017
MXRA7 (UniProt P84157)	-0.307	0	0.03	-0.202	-0.034	-0.069	-0.006	0.1	-0.078	-0.003
NUDT5 (UniProt Q9UKK9)	0.021	0	0.045	0.008	-0.024	-0.016	-0.013	-0.018	-0.013	-0.014
